# Experimental data reported in PubChem BioAssay (NCATS).
# “And” between values parts separate entries of the source, which are not always exact repeats. Equal entries are not always repeated. Records with an inconclusive call do not appear. A call without a number means that no potency is given here. The source made the active and inactive calls. Calls follow the shape of the dose curve; as a rule, active = well fitted curve in the direction sought with a large enough effect; inconclusive = small, poorly fitted or top-dose-only effect, or another doubt; inactive = no such curve, though single readings can be large; an effect the other way counts as inactive or inconclusive.
# How the values were obtained:
# [1] = qHTS of pediatric cancer cell lines to identify multiple opportunities for drug repurposing: Confirmatory screen for SJ-GBM2 cells (AID 1347116); conditions: SJ-GBM2 glioblastoma cells, viability; series mostly up to 45.9 µM; also: nearly all actives have a fitted effect of over 60% in size; also: potency is read from the fitted curve at half-maximal effect
# Procedure, shortened: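 Viability measured as metabolically active cells via CellTiter-Glo luminescence following 48 hours of compound exposure, 11-point dilutions in confirmatory testing. 500-1,000 cells/well plated 5 hours before dosing; controls were DMSO and 2.3 µM bortezomib.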
# [2] = qHTS of pediatric cancer cell lines to identify multiple opportunities for drug repurposing: Confirmatory screen for TC32 cells (AID 1347118); conditions: TC32 Ewing sarcoma cells viability qHTS; series mostly up to 0.556 µM;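 also: potency is read from the fitted curve at half-maximal effect; cells exposed to compound for 48 h before the read; nearly all actives have a fitted effect of over 65% in size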
# Procedure, shortened: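 TC32 cells, 500-1,000/well in growth medium, compound-treated 48 h at 37 °C; viability from CellTiter-Glo luminescence. Primary screen: MIPE 11-point (0.78 nM–46 µM final), NPC 8-point (0.59 nM–46 µM final); confirmatory at 11-point dilutions.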
# [3] = qHTS of pediatric cancer cell lines to identify multiple opportunities for drug repurposing: Confirmatory screen for control Hh wild type fibroblast cells (AID 1347121); conditions: viability qHTS; series mostly up to 45.9 µM; also: nearly all actives have a fitted effect of over 70% in size; also: potency is read from the fitted curve at half-maximal effect
# Procedure, shortened: (§1)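 Cells (500-1,000/well) in growth media were settled 5 h at 37 degrees C, then given compounds for 48 h. Viability was read as CellTiter-Glo luminescence. Primary runs used MIPE at 11 points (0.78 nM-46 µM) and NPC at 8 points (0.59 nM-46 µM); follow-ups used 11 points.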
# [4] = qHTS of pediatric cancer cell lines to identify multiple opportunities for drug repurposing: Confirmatory screen for Rh41 cells (AID 1347123); conditions: Rh41 rhabdomyosarcoma cells, viability/cytotoxicity qHTS; series mostly up to 45.9 µM;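 also: 48 h compound exposure; nearly all actives have a fitted effect of over 60% in size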; also: potency is read from the fitted curve at half-maximal effect
# Procedure, shortened: as §1
# [5] = qHTS of pediatric cancer cell lines to identify multiple opportunities for drug repurposing: Confirmatory screen for Rh18 cells (AID 1347125); conditions: Rh18 rhabdomyosarcoma cells, viability; series mostly up to 45.9 µM; also: nearly all actives have a fitted effect of over 55% in size; also: potency is read from the fitted curve at half-maximal effect
# Procedure, shortened: as §1
# [6] = qHTS of pediatric cancer cell lines to identify multiple opportunities for drug repurposing: Confirmatory screen for Rh30 cells (AID 1347126); conditions: Rh30 rhabdomyosarcoma cell viability; series mostly up to 45.9 µM; also: nearly all actives have a fitted effect of over 55% in size; also: potency is read from the fitted curve at half-maximal effect
# Procedure, shortened: as §1
# [7] = qHTS of pediatric cancer cell lines to identify multiple opportunities for drug repurposing: Confirmatory screen for OHS-50 cells (AID 1347128); conditions: OHS-50 osteosarcoma cells viability; series mostly up to 45.9 µM;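 also: compound exposure lasted 48 h at 37 degrees C; nearly all actives have a fitted effect of over 55% in size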; also: potency is read from the fitted curve at half-maximal effect
# Procedure, shortened: as §1
# [8] = system: Zika virus NS2B-NS3 protease; experiment: Primary screen GU AMC qHTS for Zika virus inhibitors (AID 1347154); conditions: Zika NS2B-NS3 unlinked protease, AMC fluorogenic substrate; series mostly up to 54.1 µM; also: nearly all actives have a fitted effect of over 70% in size; also: potency is read from the fitted curve at half-maximal effect
# Procedure, shortened: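 Unlinked Zika NS2B hydrophilic domain/NS3 protease domain noncovalent complex (25 nM final) in 10 mM Tris-HCl pH 8.0, 0.01% Tween 20, with AMC peptide substrate. Fluorescence (ex 340, em 450 nm) change over 15 min, room temperature; percent inhibition fitted to 4-parameter Hill equation.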
# [9] = molecular target: N-terminal Xaa-Pro-Lys N-methyltransferase 1 (Homo sapiens) (UniProt Q9BV86); experiment: qHTS Assay for Inhibitors of N-terminal methyltransferase 1 (NTMT1): LOPAC validation of the NTMT1 SAHH-coupled ThioGlo3 Assay (AID 1347143); conditions: recombinant NTMT1, SAHH-coupled ThioGlo3 fluorescence; series mostly up to 114 µM; also: nearly all actives have a fitted effect of over 70% in size
# Chain of N-terminal Xaa-Pro-Lys N-methyltransferase 1 (Homo sapiens) (Q9BV86 whole entry, looked up): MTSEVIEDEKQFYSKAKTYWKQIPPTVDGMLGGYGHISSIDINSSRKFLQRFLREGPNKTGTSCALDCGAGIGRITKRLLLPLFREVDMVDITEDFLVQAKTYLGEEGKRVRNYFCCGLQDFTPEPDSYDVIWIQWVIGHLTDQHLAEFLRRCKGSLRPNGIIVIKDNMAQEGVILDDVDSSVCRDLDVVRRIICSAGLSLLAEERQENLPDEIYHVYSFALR
# Procedure, shortened: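 Fluorescence read-out (excitation 340nm, emission 450nm) of SAH-derived thiol, measured via SAHH coupling and ThioGlo3, taken immediately and after a 30 min room-temperature reaction, then normalized to the background read. Enzyme: NTMT1 at 125nM; cofactor SAM 100uM in the added reagent.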
# [10] = system: Zika virus NS2B-NS3 protease (unlinked); experiment: Optimization of GU AMC qHTS for Zika virus inhibitors: Unlinked NS2B-NS3 protease assay (AID 1347151); conditions: recombinant ZIKV NS2B-NS3 protease, fluorogenic AMC substrate; series mostly up to 52.5 µM; also: nearly all actives have a fitted effect of over 80% in size
# Procedure, shortened: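 Noncovalent complex of NS2B hydrophilic domain and NS3 protease domain, 25 nM final, in 10 mM Tris-HCl pH 8.0, 0.01% Tween 20. AMC fluorescence change over 15 min at room temperature was fitted to a 4-parameter Hill equation.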
# [11] = molecular target: Furin (Homo sapiens) (UniProt P09958); experiment: Furin counterscreen qHTS for Zika virus inhibitors (AID 1347149); conditions: furin enzymatic counterscreen, fluorogenic substrate; series mostly up to 57.5 µM; also: nearly all actives have a fitted effect of over 70% in size; also: potency is read from the fitted curve at half-maximal effect
# Chain of Furin (Homo sapiens) (P09958 whole entry, looked up): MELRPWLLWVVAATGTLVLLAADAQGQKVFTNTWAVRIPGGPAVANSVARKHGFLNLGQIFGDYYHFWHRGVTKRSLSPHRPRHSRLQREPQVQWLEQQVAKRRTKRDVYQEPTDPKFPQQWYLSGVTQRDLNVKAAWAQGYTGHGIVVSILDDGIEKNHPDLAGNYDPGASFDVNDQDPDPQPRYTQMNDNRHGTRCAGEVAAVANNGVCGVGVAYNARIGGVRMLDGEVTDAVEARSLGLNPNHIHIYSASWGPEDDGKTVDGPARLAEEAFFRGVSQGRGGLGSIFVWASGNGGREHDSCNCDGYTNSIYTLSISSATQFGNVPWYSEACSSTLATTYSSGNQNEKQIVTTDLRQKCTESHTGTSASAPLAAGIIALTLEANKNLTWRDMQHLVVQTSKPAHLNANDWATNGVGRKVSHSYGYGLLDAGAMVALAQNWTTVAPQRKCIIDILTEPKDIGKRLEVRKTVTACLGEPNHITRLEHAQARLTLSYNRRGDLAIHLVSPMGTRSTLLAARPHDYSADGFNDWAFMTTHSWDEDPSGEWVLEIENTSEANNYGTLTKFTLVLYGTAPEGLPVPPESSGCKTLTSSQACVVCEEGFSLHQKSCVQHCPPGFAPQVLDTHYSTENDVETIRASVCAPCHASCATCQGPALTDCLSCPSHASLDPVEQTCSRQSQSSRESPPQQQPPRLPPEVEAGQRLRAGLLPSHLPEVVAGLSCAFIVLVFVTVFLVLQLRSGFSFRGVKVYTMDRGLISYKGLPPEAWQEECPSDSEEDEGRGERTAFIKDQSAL
# Procedure, shortened: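 Fluorogenic cleavage of BOC-RVRR-AMC (2 microM final, Km ~15 µM) was monitored (ex 340, em 450 nm) at 37C after 15 min RT preincubation of 5 nM furin with compounds in HEPES pH 7.0 buffer with CaCl2 and Triton X-100. Percent inhibition was fitted to a 4-parameter Hill curve.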
# [12] = system: Zika virus NS2B-NS3 protease (unlinked complex); experiment: Confirmatory screen GU AMC qHTS for Zika virus inhibitors (AID 1347153); conditions: Recombinant NS2B-NS3 protease, AMC substrate fluorescence
# Procedure, shortened: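 Unlinked NS2B-NS3 complex (25 nM) in 10 mM Tris-HCl pH 8.0, 0.01% Tween 20 preincubated 15 min with compound, then 10 microM Bz-Nle-KRR-AMC (Km 18.3 µM). Fluorescence change over 15 min, normalized, Hill-fitted.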
# [13] = ZIKV-mCherry secondary qHTS for Zika virus inhibitors (AID 1347158); conditions: Vero cells, ZIKV-mCherry infection imaging, 48-72 h; series mostly up to 32.6 µM; also: top concentration of the series differs between compounds
# Procedure, shortened: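 Vero, 5,000 cells/well, o/n 37 °C; cpd pin-transferred in DMSO; ZIKV-mCherry MOI 1, 48-72 h 37 °C; 32% PFA stock fix, Hoechst; imaged 10x DAPI/mCherry; mCherry+ threshold 450 RFU; % infection.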
# [14] = qHTS of pediatric cancer cell lines to identify multiple opportunities for drug repurposing: Confirmatory screen for NB-EBc1 cells (AID 1347115); conditions: NB-EBc1 neuroblastoma cells, viability (cytotoxicity); series mostly up to 45.9 µM;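 also: cells exposed to compound for 48 h before the viability read; nearly all actives have a fitted effect of over 45% in size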; also: potency is read from the fitted curve at half-maximal effect
# Procedure, shortened: as §1
# [15] = qHTS of pediatric cancer cell lines to identify multiple opportunities for drug repurposing: Confirmatory screen for Saos-2 cells (AID 1347127); conditions: Saos-2 osteosarcoma cell viability; series mostly up to 45.9 µM; also: nearly all actives have a fitted effect of over 60% in size; also: potency is read from the fitted curve at half-maximal effect
# Procedure, shortened: as §1
# [16] = system: Zika virus NS2B-NS3 protease (unlinked complex); experiment: Primary screen GU Rhodamine qHTS for Zika virus inhibitors: Unlinked NS2B-NS3 protease assay (AID 1347159); conditions: Recombinant ZIKV NS2B-NS3 protease, Rhodamine110 substrate fluorescence; series mostly up to 107 µM; also: nearly all actives have a fitted effect of over 60% in size
# Procedure, shortened: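 Noncovalent NS2B hydrophilic domain/NS3 protease complex (25 nM final) in 10 mM Tris-HCl pH 8.0, 0.01% Tween 20, preincubated 15 min with compounds (up to 114 microM), then 1.5 microM Rhodamine110 substrate. Fluorescence change over 15 min fitted to 4-parameter Hill.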
# [17] = system: Zika virus NS2B-NS3 protease (linked construct); experiment: Primary screen NINDS Rhodamine qHTS for Zika virus inhibitors (AID 1347160); conditions: purified NS2B-NS3 protease, Rhodamine110 substrate fluorescence; series mostly up to 57.1 µM; also: nearly all actives have a fitted effect of over 55% in size
# Procedure, shortened: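 Purified NS2B-NS3 protease with the NS2B hydrophilic domain joined by a flexible linker (25 nM) in 10 mM Tris-HCl pH 8.0, 0.01% Tween 20, preincubated 15 min at RT with compound; Rhodamine110 peptide substrate 1.5 µM; fluorescence change over 15 min; 4-parameter Hill fit.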
# [18] = Confirmatory screen GU Rhodamine qHTS for Zika virus inhibitors qHTS (AID 1347157); conditions: purified enzyme assay, Rhodamine110 substrate fluorescence, 15 min; series mostly up to 114 µM; also: nearly all actives have a fitted effect of over 70% in size; also: potency is read from the fitted curve at half-maximal effect
# Procedure, shortened: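 Unlinked NS2B/NS3, 25 nM; Rhod110 peptide, 1.5 microM; compounds, up to 114 microM. Reaction run 15 min at RT in 10 mM Tris-HCl pH 8.0, 0.01% Tween 20; kinetic fluorescence change fitted with a 4-parameter Hill model.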
smiles,measurement,setting,value
O=[N+]([O-])c1ccc(/C=N\O)o1,Potency,[1],0.928 µM (active)
same,Potency,[2],3.29 µM (active)
same,Potency,[3],inactive
same,Potency,[4],5.85 µM (active)
same,Potency,[5],inactive
same,Potency,[6],1.17 µM (active)
same,Potency,[7],inactive
same,Potency,[8],inactive
NC(N)=NCc1cccc(I)c1,outcome,[9],inactive
same,outcome,[10],inactive
N#C/C(=C1\SCC(c2ccccc2Cl)S1)n1ccnc1 (stereo not drawn),Potency,[8],inactive
C=C1c2cccc(O)c2C(O)=C2C(=O)[C@]3(O)C(O)=C(C(N)=O)C(=O)[C@@H](N(C)C)[C@@H]3[C@@H](O)[C@H]12,Potency,[11],8.55 µM (active)
same,Potency,[12],19.2 µM (active)
same,Potency,[8],3.98 µM (active) and 2.99 µM (active)
same,outcome,[13],inactive
COc1ccc(C(=O)c2ccccc2)c(O)c1,Potency,[14],inactive
same,Potency,[1],inactive
same,Potency,[3],inactive
same,Potency,[4],inactive
same,Potency,[5],inactive
same,Potency,[6],inactive
same,Potency,[15],inactive
same,Potency,[7],inactive
same,Potency,[8],inactive
O[C@@H](c1cc(C(F)(F)F)nc2c(C(F)(F)F)cccc12)[C@H]1CCCCN1,Potency,[11],inactive
same,outcome,[10],inactive
same,Potency,[8],inactive
CC(=O)NC(=O)c1ccccc1O,Potency,[8],inactive
CC1CCc2c(N3CCC(O)CC3)c(F)cc3c(=O)c(C(=O)O)cn1c23 (stereo not drawn),Potency,[14],inactive
same,Potency,[3],inactive
same,Potency,[4],18.5 µM (active)
same,Potency,[6],inactive
CCN1/C(=C/C=C/c2sc3ccccc3[n+]2CC)Sc2ccccc21,Potency,[14],2.61 µM (active)
same,Potency,[1],2.04 µM (active)
same,Potency,[2],1.04 µM (active)
same,Potency,[3],0.465 µM (active)
same,Potency,[4],0.512 µM (active)
same,Potency,[5],5.22 µM (active)
same,Potency,[6],inactive
same,Potency,[15],4.14 µM (active)
same,Potency,[7],5.85 µM (active)
same,Potency,[8],inactive
O=C(CCCN1CC=C(n2c(=O)[nH]c3ccccc32)CC1)c1ccc(F)cc1,Potency,[14],inactive
same,Potency,[1],inactive
same,Potency,[3],inactive
same,Potency,[4],18.5 µM (active)
same,Potency,[5],inactive
same,Potency,[6],inactive
same,Potency,[15],inactive
same,Potency,[7],inactive
same,Potency,[8],inactive
same,outcome,[16],inactive
same,outcome,[17],inactive
CCCCOC(=O)CC(CC(=O)OCCCC)(OC(C)=O)C(=O)OCCCC,Potency,[8],inactive
CC(C)[N+](C)(C)CC(O)COc1cccc2ccccc12 (stereo not drawn),Potency,[8],inactive
N[C@H](C(=O)O)[C@@H](O)c1ccc(O)c(O)c1,Potency,[8],12.8 µM (active)
CN(CCCN1c2ccccc2CCc2ccccc21)CC(=O)c1ccc(Cl)cc1,Potency,[8],inactive
C#C[C@]1(O)CC[C@H]2[C@@H]3CCC4=CC(=O)CC[C@@H]4[C@H]3CC[C@@]21CC,Potency,[8],inactive
O=C1C(O)=C(O)C(=O)C(O)=C1O,Potency,[8],inactive
CCCCCCCCCCC[C@@H](C[C@@H]1OC(=O)[C@H]1CCCCCC)OC(=O)[C@H](CC(C)C)NC=O,Potency,[14],inactive
same,Potency,[1],inactive
same,Potency,[3],inactive
same,Potency,[4],4.65 µM (active)
same,Potency,[5],inactive
same,Potency,[6],inactive
same,Potency,[15],inactive
same,Potency,[7],inactive
Oc1c(Cl)cc(Cl)c(Cl)c1Cc1c(O)c(Cl)cc(Cl)c1Cl,Potency,[18],15.8 µM (active)
C=C[C@H]1CN2CC[C@H]1C[C@H]2[C@H](O)c1ccnc2ccc(OC)cc12,Potency,[18],inactive
same,outcome,[16],inactive
CC[C@]12CCCN3CCc4c(n(c5ccccc45)C(=O)C1)[C@@H]32,outcome,[16],inactive
same,outcome,[17],inactive
O=C1[C@H](CC[C@H](O)c2ccc(F)cc2)[C@@H](c2ccc(O)cc2)N1c1ccc(F)cc1,outcome,[17],inactive
